We go through nine molecules from PubChem BioAssay.

The source made the active and inactive calls.

Assay [1] can be described thus: small molecules captured by biotinylated probe aFSTL3 – biochemical, small-molecule microarray, fluorescence 635/667, stem cell growth factor project, primary screen (AID 1064).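 Note: measures binding of the biotinylated anti-FSTL3 antibody to printed compounds.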 The note with it: higher = more signal.
Assay [2] is described as follows: binders from COS7 lysate, DM2A8 probe, primary screen, torsin A project, cell lysate, small-molecule microarray, fluorescence 635/667 (AID 1065). To be noted: higher = more signal, COS7 lysate expressing mutant human TOR1A.
Assay [3] is described as follows: small molecules captured by biotinylated probe aFGF2 – biochemical, small-molecule microarray, fluorescence 635/667, stem cell growth factor project, primary screen (AID 1067).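 Note: measures binding of biotinylated aFGF2 protein to printed compounds on slides; z-score merges feature fluorescence and signal-to-noise across triplicate slides.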 To be noted: higher = more signal.
Assay [4] is described as follows: small molecules captured by biotinylated probe aFGF10 – biochemical, small-molecule microarray, fluorescence 635/667, stem cell growth factor project, primary screen (AID 1071).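 Note: score merges 667 nm spot intensity and signal to noise from triplicate slides.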 The note with it: higher = more signal.
The target of assay [5] is Neurogenic locus notch homolog protein 2 (Homo sapiens) (UniProt Q04721). Put plainly: small molecules binding Notch2 protein – biochemical, small-molecule microarray, 635 nm fluorescence, stem cell growth factors, primary screen (AID 1073). The note with it: higher = more signal.
Chain of Neurogenic locus notch homolog protein 2 (Homo sapiens) (Q04721 whole entry, looked up, canonical isoform): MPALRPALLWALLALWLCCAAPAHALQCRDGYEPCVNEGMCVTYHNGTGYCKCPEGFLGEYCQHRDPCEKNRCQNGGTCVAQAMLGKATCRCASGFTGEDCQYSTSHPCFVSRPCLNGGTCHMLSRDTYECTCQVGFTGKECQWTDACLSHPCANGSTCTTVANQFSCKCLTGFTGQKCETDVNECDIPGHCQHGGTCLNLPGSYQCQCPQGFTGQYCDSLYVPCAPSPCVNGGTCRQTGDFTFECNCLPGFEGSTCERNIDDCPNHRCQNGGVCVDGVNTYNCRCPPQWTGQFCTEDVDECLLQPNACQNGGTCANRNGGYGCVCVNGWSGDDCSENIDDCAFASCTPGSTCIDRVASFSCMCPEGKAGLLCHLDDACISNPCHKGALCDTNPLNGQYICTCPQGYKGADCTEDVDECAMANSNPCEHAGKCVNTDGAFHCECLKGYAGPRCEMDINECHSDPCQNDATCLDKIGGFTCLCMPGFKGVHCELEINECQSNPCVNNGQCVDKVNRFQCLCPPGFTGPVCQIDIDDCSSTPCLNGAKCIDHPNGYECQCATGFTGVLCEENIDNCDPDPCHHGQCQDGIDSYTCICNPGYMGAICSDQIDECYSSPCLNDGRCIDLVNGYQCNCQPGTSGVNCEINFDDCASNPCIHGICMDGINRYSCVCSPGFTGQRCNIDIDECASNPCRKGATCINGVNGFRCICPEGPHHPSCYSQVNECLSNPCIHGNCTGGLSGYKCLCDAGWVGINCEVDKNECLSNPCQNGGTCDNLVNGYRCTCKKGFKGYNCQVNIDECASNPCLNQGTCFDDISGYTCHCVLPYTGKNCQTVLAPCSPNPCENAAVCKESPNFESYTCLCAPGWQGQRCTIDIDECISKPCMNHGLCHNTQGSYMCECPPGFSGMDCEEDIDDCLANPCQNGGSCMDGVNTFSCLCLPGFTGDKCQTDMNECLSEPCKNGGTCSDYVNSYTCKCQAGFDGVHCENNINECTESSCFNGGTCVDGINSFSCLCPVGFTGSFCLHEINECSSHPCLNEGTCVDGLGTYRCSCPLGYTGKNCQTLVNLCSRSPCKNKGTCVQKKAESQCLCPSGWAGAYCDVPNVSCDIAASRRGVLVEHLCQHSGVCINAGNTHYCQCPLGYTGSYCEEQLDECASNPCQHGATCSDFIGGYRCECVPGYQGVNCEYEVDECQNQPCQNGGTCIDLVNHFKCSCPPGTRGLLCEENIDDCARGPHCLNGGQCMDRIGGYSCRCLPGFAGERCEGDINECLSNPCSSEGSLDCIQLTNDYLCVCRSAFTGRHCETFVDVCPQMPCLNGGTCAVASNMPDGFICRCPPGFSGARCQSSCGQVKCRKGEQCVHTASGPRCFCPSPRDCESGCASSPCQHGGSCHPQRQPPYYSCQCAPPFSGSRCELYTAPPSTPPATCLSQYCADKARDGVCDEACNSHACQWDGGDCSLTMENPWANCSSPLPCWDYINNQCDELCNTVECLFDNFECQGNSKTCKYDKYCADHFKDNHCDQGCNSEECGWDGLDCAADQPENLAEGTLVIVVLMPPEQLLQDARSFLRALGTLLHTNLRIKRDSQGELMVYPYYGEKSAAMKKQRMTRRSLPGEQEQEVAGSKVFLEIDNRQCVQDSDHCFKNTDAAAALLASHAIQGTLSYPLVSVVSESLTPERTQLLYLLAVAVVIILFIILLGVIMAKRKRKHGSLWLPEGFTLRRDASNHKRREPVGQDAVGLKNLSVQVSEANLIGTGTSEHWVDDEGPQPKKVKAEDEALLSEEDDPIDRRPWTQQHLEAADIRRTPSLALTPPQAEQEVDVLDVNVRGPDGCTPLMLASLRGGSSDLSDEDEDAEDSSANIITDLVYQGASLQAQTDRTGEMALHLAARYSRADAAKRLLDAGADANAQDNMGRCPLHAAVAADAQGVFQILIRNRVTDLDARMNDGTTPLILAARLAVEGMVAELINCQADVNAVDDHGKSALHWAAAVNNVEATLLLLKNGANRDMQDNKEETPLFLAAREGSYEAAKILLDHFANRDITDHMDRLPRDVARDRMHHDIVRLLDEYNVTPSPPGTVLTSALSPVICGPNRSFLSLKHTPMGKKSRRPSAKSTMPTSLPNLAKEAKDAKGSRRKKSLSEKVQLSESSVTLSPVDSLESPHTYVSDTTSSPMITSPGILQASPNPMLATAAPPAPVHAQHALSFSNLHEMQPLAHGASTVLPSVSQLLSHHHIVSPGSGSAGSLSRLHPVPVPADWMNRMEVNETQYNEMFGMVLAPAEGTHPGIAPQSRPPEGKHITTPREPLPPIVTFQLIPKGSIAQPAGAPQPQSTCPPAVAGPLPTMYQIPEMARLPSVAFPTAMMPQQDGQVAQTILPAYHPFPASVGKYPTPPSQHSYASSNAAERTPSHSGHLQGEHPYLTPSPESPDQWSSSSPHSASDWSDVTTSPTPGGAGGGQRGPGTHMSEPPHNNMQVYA
In assay [6] the target is Pro-neuregulin-1, membrane-bound isoform (Homo sapiens) (UniProt Q02297). Put plainly: small molecules binding neuregulin-1 protein – biochemical, small-molecule microarray, fluorescence 635/667, psychiatric disease protein project, primary screen (AID 1075).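 Note: score combines 667 nm spot fluorescence with signal to noise.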 To be noted: NRG1 binding, 635 nm fluorescence, higher = more signal.
Chain of Pro-neuregulin-1, membrane-bound isoform (Homo sapiens) (Q02297 whole entry, looked up, the tested form may be a part, canonical isoform): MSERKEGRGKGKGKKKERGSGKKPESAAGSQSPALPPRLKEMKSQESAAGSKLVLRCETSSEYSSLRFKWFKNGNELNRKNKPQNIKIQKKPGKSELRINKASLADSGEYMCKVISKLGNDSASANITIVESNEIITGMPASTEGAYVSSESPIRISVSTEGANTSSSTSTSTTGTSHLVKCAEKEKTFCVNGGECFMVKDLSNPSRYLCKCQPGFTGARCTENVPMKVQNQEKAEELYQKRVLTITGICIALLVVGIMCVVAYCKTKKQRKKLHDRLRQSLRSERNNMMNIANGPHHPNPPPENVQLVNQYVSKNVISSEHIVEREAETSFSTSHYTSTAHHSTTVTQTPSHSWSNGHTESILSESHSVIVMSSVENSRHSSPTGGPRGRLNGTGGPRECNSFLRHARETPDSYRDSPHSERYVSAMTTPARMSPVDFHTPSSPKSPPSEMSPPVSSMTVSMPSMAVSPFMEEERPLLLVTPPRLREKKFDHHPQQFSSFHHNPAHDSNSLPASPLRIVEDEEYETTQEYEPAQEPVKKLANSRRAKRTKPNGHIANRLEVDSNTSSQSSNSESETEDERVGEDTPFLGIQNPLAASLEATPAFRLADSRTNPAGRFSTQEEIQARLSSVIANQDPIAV
In assay [7] the test system is Neuregulin-1 EGF-like domain. The assay can be described thus: small molecules binding NRG1 EGF domain – biochemical, small-molecule microarray, 635 nm fluorescence, primary screen (AID 1081).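 Note: binding of the protein to compounds printed on small-molecule microarray slides.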 The note with it: higher = more signal.
Assay [8] can be described thus: FRG1 expression reporter modulators in myotubes – cell-based, C2C12 myotubes, firefly/Renilla luciferase, luminescence, FRG1 inhibition for FSHD, primary screen (AID 1084). The note with it: FRG1 promoter luciferase, higher = more signal, called active from +8 up or from −8 down.
The nature of assay [9]: small molecules captured by biotinylated probe aFST – biochemical, small-molecule microarray, fluorescence 635/667, stem cell growth factor project, primary screen (AID 1086).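 Note: score merges 667 nm fluorescence with signal-to-noise of each printed compound spot.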 The note with it: higher = more signal.
Assay [10] is described as follows: binders of probe aHhip on microarray, primary screen, stem cell growth factor project, biochemical, small-molecule microarray, fluorescence 635/667 (AID 1087).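 Note: score merges spot fluorescence at 667nm with spot signal to noise ratio.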 To be noted: higher = more signal.
For assay [11], the system named is PRMT1 (protein arginine N-methyltransferase 1). The assay can be described thus: small molecules binding arginine methyltransferase PRMT1 – biochemical, small-molecule microarray, 635 nm fluorescence, primary screen (AID 1088).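 Note: binding of Prmt1 protein to compounds spotted on small-molecule microarray slides.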 The note with it: higher = more signal.
Assay [12] can be described thus: growth effects on S. cerevisiae YJM789 – YJM789 clinical isolate, OD600, 24 h, basal, primary screen (AID 1089).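 Note: growth of clinical yeast isolate S. cerevisiae YJM 789 seeded 1000 cells per well; test concentration not given here.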 The note with it: higher = more signal, called active from +8 up or from −8 down.
Assay [13] can be described thus: S. pombe growth modifiers, basal conditions – strain 972, OD600, 24 h, no modulator, primary screen (AID 1090).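 Note: basal condition with compound alone and no growth modifier present; test concentration not given here.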 To be noted: S. pombe 972 growth, higher = more signal, called active from +8 up or from −8 down.
Assay [14] can be described thus: budding yeast growth modifiers under rapamycin – strain BY4716, OD600, 96 h, primary screen (AID 1091). Note: test concentration not given here. To be noted: S. cerevisiae BY4716 + rapamycin, higher = more signal, called active from +8 up or from −8 down.
Assay [15] concerns the target Torsin-1A-interacting protein 2 (Homo sapiens) (UniProt Q8NFQ8). Put plainly: small molecules binding lysate-expressed LULL1 – cell lysate, human LULL1 lysate, 635/667 nm fluorescence, primary screen (AID 1092).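 Note: score merges per-feature 667 nm fluorescence with signal-to-noise.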 To be noted: small-molecule microarray, hLULL1 lysate binding, 635 nm fluorescence; higher = more signal.
Assay [16] can be described thus: optical density change of DRC41 E. coli – strain DRC41, OD650, 24 h, E. coli filamentation project, primary screen (AID 1093).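 Note: MC1000 strain lacking acrAB efflux and sulA so SOS filamentation is blocked; test concentration not given here.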 The note with it: E. coli DRC41 growth, higher = more signal, called active from +8 up or from −8 down.
Assay [17] is described as follows: probe aLefty2 binding to arrayed compounds – biochemical, biotinylated probe, 635/667 nm fluorescence, primary screen (AID 1094).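 Note: score merges spot fluorescence near 667 nm with spot signal-to-noise ratio.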 To be noted: small-molecule microarray, higher = more signal.
Assay [18] concerns Noggin (protein binding on small-molecule microarray). Put plainly: small molecules binding Noggin protein – biochemical, 635/667 nm fluorescence, primary screen (AID 1095).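 Note: score merges 667 nm feature fluorescence with signal to noise over triplicate slides.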 The note with it: 635 nm fluorescence, higher = more signal.
The target of assay [19] is Neurogenic locus notch homolog protein 3 (Homo sapiens) (UniProt Q9UM47). The assay can be described thus: small molecules binding NOTCH3 protein – biochemical, 635/667 nm fluorescence, primary screen (AID 1096). To be noted: small-molecule microarray, 635 nm fluorescence, higher = more signal.
Assay [20] is described as follows: probe aEGFR binding to arrayed compounds – biochemical, biotinylated probe, 635/667 nm fluorescence, primary screen (AID 1097).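 Note: probe is a biotinylated anti-EGFR antibody binding compounds printed on slides; score combines fluorescence near 667 nm and signal to noise of each spot.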 To be noted: small-molecule microarray, higher = more signal.

Chain of Torsin-1A-interacting protein 2 (Homo sapiens) (Q8NFQ8 whole entry, looked up): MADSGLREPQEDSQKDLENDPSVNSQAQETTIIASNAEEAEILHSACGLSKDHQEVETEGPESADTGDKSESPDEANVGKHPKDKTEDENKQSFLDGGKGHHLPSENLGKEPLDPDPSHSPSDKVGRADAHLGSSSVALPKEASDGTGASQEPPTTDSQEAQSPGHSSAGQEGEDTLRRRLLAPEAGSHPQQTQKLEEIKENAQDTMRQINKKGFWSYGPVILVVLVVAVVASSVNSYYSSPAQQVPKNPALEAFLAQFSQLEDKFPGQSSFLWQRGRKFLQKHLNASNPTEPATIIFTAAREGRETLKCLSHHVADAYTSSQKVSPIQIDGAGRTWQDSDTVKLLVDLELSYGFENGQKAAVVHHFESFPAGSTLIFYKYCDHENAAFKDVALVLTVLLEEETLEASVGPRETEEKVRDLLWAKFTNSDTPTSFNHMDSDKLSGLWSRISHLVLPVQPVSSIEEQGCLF

Regarding `C=C(COC)/C(=C/C[C@H](OC(C)=O)c1cccc(OCCO)c1)c1cc(C(=O)OC)ccc1OC`, the composite z-score is -0.269 in [1]; 0.952 in assay [2]; -0.0986 in [3]; 0.318 in assay [4]; -0.38 in assay [5]; 0.0557 in [6]. The composite z-score in assay [7] was 0.691; in assay [9], 0.276; in [10], -0.0296; in assay [11], 0.905; in [15] it was 0.574; in assay [17], 0.0056. Further, the composite z-score in assay [18] was 1.29; in assay [19] it was 0.694; in assay [20], -0.151. Moreover, the z-score in assay [8] is -3.63 (inactive); in assay [12], -25.1 (active); in assay [13] it was -20.5 (active); in [14], -4.33 (inactive); in [16], 1.57 (inactive).
With `NCCCCCCNC(=O)[C@@H]1C[C@@H]2C(=O)N[C@@H](Cc3ccccc3)C(=O)N2[C@@H]1c1ccc(O)cc1`, the composite z-score in assay [1] was 1.38; in assay [2] it was 0.757; in assay [3] it was -0.0715; in assay [4] it was -0.113; in assay [5], 0.179; in assay [6] it was 1.25. Further, the composite z-score in assay [7] is 1.33; in assay [9] it was 0.422; in [10], -0.265; in assay [11] it was 0.914; in assay [15], 1.36; in assay [17] it was 0.635. The figures for the composite z-score in assay [18], in [19] and in [20] were 0.561, 0.164 and -0.063, respectively. Also, the z-score is 0.611 (inactive) in assay [8]; -0.507 (inactive) in assay [12]; -1.11 (inactive) in assay [13]; -0.373 (inactive) in assay [14]; 0.792 (inactive) in assay [16].
Turning to `CCCNC(=O)[C@@H]1c2ccccc2C(=O)N(Cc2cc(C(F)(F)F)cc(C(F)(F)F)c2)[C@H]1c1ccc(CO)cc1`, the composite z-score is 0.684 in assay [1]; -0.27 in assay [2]; 0.0064 in [3]; 0.0859 in [4]; 0.394 in assay [5]; 0.519 in [6]. The composite z-score in assay [7] worked out at 1.2; in assay [9] it was 0.361; in assay [10], 0.0895; in [11] it was 1.09; in [15] it was 1.34; in assay [17], 0.0758. In addition, the composite z-score in [18] was 0.261; in [19], 0.523; in assay [20] it was -0.0255. The z-score in assay [8] is -0.0626 (inactive); in assay [12], 0.73 (inactive); in assay [13] it was -1.69 (inactive); in assay [14] it was -0.262 (inactive); in assay [16], 0.315 (inactive).
With `CO[C@H]1O[C@H](CO)[C@@H](OC(=O)CCc2ccccc2)[C@@H]2OC(=O)[C@H](Cc3ccccc3)C/C=C/C[C@@H](Cc3ccccc3)C(=O)O[C@@H]12`, the composite z-score in [1] was -0.0198; in assay [2], -0.106; in [3], -0.134; in assay [4] it was -0.357; in assay [5] it was -0.512; in assay [6], 0.92. The composite z-score in assay [7] was 1.14; in assay [9], -0.306; in assay [10], -0.337; in assay [11] it was 0.696; in assay [15], 1.4; in assay [17], -0.0905. The composite z-score is -0.748 in assay [18], -0.033 in [19] and -0.347 in assay [20]. Also, the z-score in assay [8] is -1.51 (inactive); in assay [12] it was -0.696 (inactive); in [13], -2.18 (inactive); in assay [14], 11.3 (active); in assay [16] it was 1.98 (inactive).
For the molecule `CC(=O)OC(C/C=C\B1OC(C)(C)C(C)(C)O1)c1ccccc1` (stereo not given), the composite z-score in assay [1] was 0.696; in [2] it was 0.0193; in assay [3], -0.038; in [4], -1.06; in assay [5] it was -0.542; in [6], -0.451. For the same molecule, the composite z-score is -0.679 in assay [7]; -0.0273 in assay [9]; -0.353 in assay [10]; -0.0413 in assay [11]; -0.126 in assay [15]; -0.0231 in assay [17]. The figures for the composite z-score in [18], in [19] and in assay [20] were -0.502, -0.761 and -0.268, respectively. Besides, the z-score in assay [8] is -1.52 (inactive); in assay [12], -2.82 (inactive); in assay [13] it was -4.32 (inactive); in assay [14] it was -3.49 (inactive); in assay [16] it was -3.15 (inactive).
In the case of `COC(=O)C1=CC(c2ccc(CO)cc2)=CC(C2CC2)N(C)C=C1C(=O)OC` (stereo not given), the composite z-score was 0.315 in [1]; 0.903 in assay [2]; -0.0538 in assay [3]; -0.0649 in [4]; 0.115 in assay [5]; 1.61 in assay [6]. In addition, the composite z-score is 0.97 in assay [7]; 0.0593 in [9]; -0.0994 in assay [10]; 1.31 in assay [11]; 2.6 in [15]; -0.141 in assay [17]. Besides, the composite z-score in assay [18] is -0.946; in assay [19], -0.464; in [20], -0.154. Moreover, the z-score in assay [8] is -1.67 (inactive); in assay [12], -5.61 (inactive); in assay [13], -4.93 (inactive); in assay [14], -2.41 (inactive); in assay [16], 0.585 (inactive).
As for `O=C(O)[C@H]1C[C@H]2C(=O)NCC(=O)N2[C@H]1c1cccc(OCCO)c1`, the composite z-score in assay [1] is 2.86; in assay [2] it was 0.942; in assay [3] it was 0.0568; in [4], -0.213; in assay [5], 0.29; in [6], 1.41. Besides, the composite z-score in [7] was determined as 0.986; in assay [9], 1.98; in assay [10], 0.745; in assay [11], 1.23; in assay [15] it was 1.51; in assay [17], 0.0889. In addition, the composite z-score in [18] worked out at 0.0133; in assay [19], 0.446; in assay [20] it was 0.108. Further, the z-score in assay [8] was 5.62 (inactive); in assay [12], -1.63 (inactive); in assay [13] it was -2.01 (inactive); in [14] it was -1.11 (inactive); in [16] it was 2.5 (inactive).
For `C=CCN1C(=O)[C@]2(O[C@H](CCn3cc([C@H](O)c4ccccc4)nn3)[C@@H]([Si](C)(C)c3ccc(OC)cc3)[C@@H]2C)c2cc(N3CCOC3=O)ccc21`, the composite z-score in [1] is 0.264; in assay [2], 0.443; in assay [3] it was -0.154; in assay [4], -0.213; in assay [5], -0.74; in assay [6], 0.579. For the same molecule, the composite z-score in assay [7] was 1.16; in assay [9] it was -0.297; in [10], -0.0128; in [11], 1.37; in assay [15] it was 1.41; in [17], -0.23. Further, the composite z-score is -0.394 in [18], -0.583 in assay [19] and -0.232 in assay [20]. Also, the z-score in assay [8] was -2.7 (inactive); in assay [12] it was 0.326 (inactive); in [13] it was 0.155 (inactive); in [14] it was 4.47 (inactive); in assay [16], 1.75 (inactive).
For `C=CCC(OC(C)=O)[C@@H]1[C@@H](N(Cc2cccc3ccccc23)C(=O)c2cccc3ccccc23)c2cc(OCCCO)ccc2N1C(=O)Cc1ccc(OC)cc1` (stereo not given in full), the composite z-score in assay [1] was -0.0733; in [2], -0.136; in assay [3] it was -0.0569; in [4], 0.108; in [5], 0.568; in [6], 0.123. Besides, the composite z-score is 0.193 in assay [7]; 0.03 in [9]; -0.0994 in [10]; 0.435 in assay [11]; 1.52 in assay [15]; -0.121 in [17]. For the same molecule, the composite z-score turned out to be 0.0439 in [18], 0.171 in [19] and 0.0073 in assay [20]. Further, the z-score in assay [8] was -1.64 (inactive); in [12], -1.17 (inactive); in assay [13], -1.59 (inactive); in [14], -0.8 (inactive); in [16] it was 2.09 (inactive).
